Measurements as given in PubChem BioAssay (NCATS).
Inconclusive results are not listed. Calls of active or inactive are those of the source. Calls follow the shape of the dose curve; as a rule, active = well fitted inhibition curve with a large enough effect; inconclusive = small, poorly fitted or top-dose-only effect; inactive = flat fitted curve, though single readings scatter.

molecular target: Aldehyde dehydrogenase, mitochondrial (Homo sapiens) (UniProt P05091); assay: qHTS for Inhibitors of the Aldehyde Dehydrogenase Family (ALDH2) Primary screen (AID 2061308); conditions: ALDH2 enzyme inhibition qHTS, 1536-well; series mostly up to 56 µM; activity change, negative = inhibition: at the top concentration;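 also: plate controls were vehicle for no effect and reference inhibitor for full effect; nearly all actives have a fitted effect of over 55% in size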

Row | SMILES | activity change, negative = inhibition
1 | O=S(=O)(NC1CCC(CNS(=O)(=O)c2c(F)cccc2F)CC1)c1ccc2c(c1)OCCO2 (stereo unspecified) | 9.68% (inactive)
2 | COc1cc(Cl)ccc1C(=O)Nc1nc(-c2ccccc2)cs1 | 9.05% (inactive)
3 | Cc1ccc(C)c(-c2cc(C(F)(F)F)nn2-c2ccc(S(N)(=O)=O)cc2)c1 | -3.08% (inactive)
4 | Cc1cc(C)nc(NC(=S)N2CCN(c3nccc(C(F)(F)F)n3)CC2)c1 | -12.8% (inactive)
5 | COc1ccc(C2=Nn3c(nnc3-c3ccccc3Cl)SC2)cc1OC1CCCC1 | -6.42% (inactive)
6 | CCOC(=O)/C=C/c1cc(F)c(S(=O)(=O)N2CCN(S(=O)(=O)c3ccc4c(c3)OCCO4)CC2)cc1F | -20.7% (inactive)
7 | Brc1cnc2nc(SCc3ccncc3)[nH]c2c1 | -9.68% (inactive)
8 | CC(=O)Nc1sc2c(c1-c1nc3ccccc3s1)CCN(C(=O)OC(C)(C)C)C2 | -12.9% (inactive)
9 | Cc1ccc(S(=O)(=O)Nc2cccc(C(=O)Nc3nc(-c4ccccc4)cs3)c2)cc1 | 1.72% (inactive)
10 | O=C(CCc1ccccc1)Nc1cccc([S+](=O)([O-])Nc2ccccc2F)c1 | -6.42% (inactive)
11 | O=C1CCc2cc([S+](=O)([O-])NC3CCOCC3)ccc2N1 | 9.56% (inactive)
12 | Cc1cc(-c2nnc3n2CCCCC3)c(C)n1-c1ccc(C#N)cc1 | -11.8% (inactive)
13 | Cc1cc(C)nc(NC(=S)N2CCN(c3ccc(NS(C)(=O)=O)nn3)CC2)c1 | 17% (inactive)
14 | Cc1nc(NC2CCCCC2)c2nc(-c3ccccc3)n(CCN3CCCCC3)c2n1 | 14.3% (inactive)
15 | O=C(OCC#CCSc1nnc(-c2cc3ccccc3cc2O)o1)c1ccc(F)cc1 | 3.37% (inactive)
16 | CCOC(=O)C1CCN(C(=O)C2(NC(=O)Nc3ccccc3Cl)CCCCC2)CC1 | 4.11% (inactive)
